Results filed as inconclusive are left out. Calls of active or inactive are those of the source. Unless noted, calls come from the whole dose curve; as a rule, active = well fitted curve in the direction sought with a large enough effect in the repeat runs; inconclusive = weak or mixed curves; inactive = no such curve, though single readings can be large; an effect the other way counts as inactive or inconclusive.

A short description of assay [1]: qHTS assay to identify small molecule that activate the aryl hydrocarbon receptor (AhR) signaling pathway - cell viability counter screen (AID 743086). Note: nearly all actives have a fitted effect of over 45% in size. Note: potency is the fitted concentration of half-maximal effect. The method in brief:
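HepG2-AhR-luc (HG2L7.5c1) cells, 4000/well, were preincubated 5 h at 37C, exposed to compound in qHTS format for 24 hr at 37C, then given CellTiter-Fluor for 30 min; viability was read as fluorescence in the reporter wells.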
Background: In qHTS, concentration-response curves come from the screen itself.

A short description of assay [2]: qHTS assay to identify small molecule antagonists of the peroxisome proliferator-activated receptor gamma (PPARg) signaling pathway - cell viability counter screen (AID 743194). Note: nearly all actives have a fitted effect of over 55% in size. An outline of the steps: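 PPARg-UAS-bla HEK293H cells were plated, rested 5 h at 37 C, then treated with compounds plus rosiglitazone (50 nM final) for 17 h at 37 C; viability was then read by CellTiter-Glo luminescence after 30 min at room temperature.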

Assay [3] is described as follows: qHTS assay for small molecule agonists of the antioxidant response element (ARE) signaling pathway - cell viability counter screen (AID 743203; calls by dose curve; note: nearly all actives have a fitted effect of over 55% in size; note: potency is the fitted concentration of half-maximal effect). An outline of the steps:
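Cells (ARE-bla HepG2, 2,000/well) receive DMSO-dissolved compounds after a 5 hrs rest. Plates incubate 16 hrs at 37C/5% CO2. CellTiter-Glo luminescence is then recorded after 30 min at room temperature.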

A short description of assay [4]: qHTS assay for small molecule activators of the heat shock response signaling pathway - cell viability counter screen (AID 743209). Note: nearly all actives have a fitted effect of over 50% in size. An outline of the steps: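 Quantitative HTS format, Tox21 10K library. HeLa cells carrying an HSE-driven beta-lactamase reporter were treated 5 h at 37 C, then assessed for viability by CellTiter-Glo luminescence.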
Assay [5] is described as follows: qHTS assay for small molecule activators of the heat shock response signaling pathway (AID 743210; active = well fitted activation curve with a large enough effect in the signal ratio in the repeat runs, with a control signal flat, not every such curve was filed as active; the % refers to the signal ratio; note: series mostly up to about 63 µM). An outline of the steps:
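Reporter gene assay: HeLa cells stably bearing an HSE-bla construct, compound treatment 5 h at 37 C, LiveBLAzer substrate 2.5 h at RT, fluorescence intensity.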

Assay [6] can be described thus: qHTS assay to identify small molecule agonists of the peroxisome proliferator-activated receptor delta (PPARd) signaling pathway - cell viability counter screen (AID 743211). Note: nearly all actives have a fitted effect of over 55% in size. An outline of the steps:
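Following 5 h plating at 37 C and 5% CO2, PPARd UAS-bla HEK293H cells took up test compounds for 17 h. Viability was quantified by luminescence 30 min after CellTiter-Glo addition at room temperature.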

Assay [7] in a line: qHTS assay to identify small molecule antagonists of the peroxisome proliferator-activated receptor delta (PPARd) signaling pathway - cell viability counter screen (AID 743213). Note: nearly all actives have a fitted effect of over 50% in size. The method in brief: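 PPARd-bla HEK293H cells (3000/well) got compound plus 300 nM L165041 agonist for 17 h at 37 C. Viability in the same wells came from CellTiter-Glo luminescence after 30 min at room temperature.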

Assay [8] in a line: qHTS assay to identify small molecule agonists of the farnesoid-X-receptor (FXR) signaling pathway - cell viability counter screen (AID 743218). Note: nearly all actives have a fitted effect of over 45% in size. The method in brief: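 In GeneBLAzer FXR-UAS-bla HEK 293T cells, compounds act for 16 h at 37 C. Cell viability is then scored in the reporter wells by CellTiter-Glo, 30 min at RT, luminescence.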
Assay [9] can be described thus: qHTS assay to identify small molecule antagonists of the farnesoid-X-receptor (FXR) signaling pathway - cell viability counter screen (AID 743221; active = well fitted cell-killing curve with a large enough effect in the repeat runs, not every such curve was filed as active; note: nearly all actives have a fitted effect of over 50% in size). The method in brief: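 Compound effects on cell number were measured as CellTiter-Glo luminescence in HEK 293T cells expressing FXR-UAS-bla, after 16 h at 37 C with 50 uM CDCA (final).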
Assay [10] concerns the target Aryl hydrocarbon receptor (Homo sapiens) (UniProt P35869). Briefly: qHTS assay to identify small molecule that activate the aryl hydrocarbon receptor (AhR) signaling pathway (AID 743085).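 For activation: HG2L7.5c1 human HepG2 liver cells with stably integrated DRE-driven firefly reporter; series mostly up to about 70 µM.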 Note: nearly all actives have a fitted effect of over 15% in size. Note: potency is the fitted concentration of half-maximal effect. An outline of the steps: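 Measured in HG2L7.5c1 cells: CellTiter-Fluor signal (30 min incubation, 37C) for viability, then luciferase luminescence (30 min, room temperature). Compound contact time was 24 h at 37C, following a 5 h pre-incubation.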

For assay [11], the target named is Peroxisome proliferator-activated receptor delta (Homo sapiens) (UniProt Q03181). Briefly: qHTS assay to identify small molecule agonists of the peroxisome proliferator-activated receptor delta (PPARd) signaling pathway (AID 743212; calls by dose curve). An outline of the steps: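 A PPARd-bla HEK293H line with beta-lactamase under an Upstream Activator Sequence is treated with compounds at 37 C. Substrate loading for 2 h at room temperature precedes the fluorescence measurement.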

The target is the same in assay [12]. Nature of the assay: qHTS assay to identify small molecule antagonists of the peroxisome proliferator-activated receptor delta (PPARd) signaling pathway (AID 743215; active = well fitted inhibition curve with a large enough effect in the signal ratio in the repeat runs, not every such curve was filed as active; the % refers to the signal ratio;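 note: cells stimulated with agonist L165041 at 300 nM final during compound exposure; series mostly up to about 62 µM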). An outline of the steps:
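Antagonist-mode beta-lactamase reporter screen: HEK293H cells with UAS-bla under PPARd control, stimulated by 300 nM L165041 (final) alongside test compound for 17 h at 37 C, then FRET fluorescence after 2 h substrate incubation.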

Assay [13] concerns the target Bile acid receptor (Homo sapiens) (UniProt Q96RI1). Nature of the assay: qHTS assay to identify small molecule agonists of the farnesoid-X-receptor (FXR) signaling pathway (AID 743220; active = well fitted activation curve with a large enough effect in the signal ratio in the repeat runs, not every such curve was filed as active; the % refers to the signal ratio). An outline of the steps: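 Beta-lactamase reporter under UAS control in GeneBLAzer FXR HEK 293T cells (5000/well) measured with LiveBLAzer FRET substrate after 2 h at room temperature. Compound exposure lasted 16 h at 37C.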

Assay [14] concerns the target Vitamin D3 receptor (Homo sapiens) (UniProt P11473). Nature of the assay: qHTS assay to identify small molecule agonists of the vitamin D receptor (VDR) signaling pathway (AID 743222; calls by dose curve). The method in brief:
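Agonist activity measured in VDR-bla reporter cells. Exposure 16 h, 37C, 5% CO2; detection by B/G FRET substrate, 2 h RT.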

Assay [15] has the same target. Briefly: qHTS assay to identify small molecule antagonists of the vitamin D receptor (VDR) signaling pathway (AID 743223; active = well fitted inhibition curve with a large enough effect in the signal ratio in the repeat runs, not every such curve was filed as active; the % refers to the signal ratio). The method in brief:
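Beta-lactamase activity in VDR-bla cells is measured by FRET substrate fluorescence (2 h, room temperature) after cells spend 16 h at 37C with test compound and 3 nM final 1alpha,25-dihydroxyvitamin D3.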

Assay [16] has as its target Peroxisome proliferator-activated receptor gamma (Homo sapiens) (UniProt P37231). Nature of the assay: qHTS assay to identify small molecule antagonists of the peroxisome proliferator-activated receptor gamma (PPARg) signaling pathway (AID 743191; calls by dose curve; note: series mostly up to about 63 µM; nearly all actives have a fitted effect of over 30% in size). An outline of the steps:
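GeneBLAzer PPARg UAS-bla HEK293H cells carrying a UAS-driven beta-lactamase reporter were plated at 3000 cells/well, preincubated 5 h at 37C, then given compound for 17 h at 37C; LiveBLAzer B/G FRET substrate was read after 1 h at room temperature.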

The nature of assay [17]: qHTS assay for small molecule agonists of the antioxidant response element (ARE) signaling pathway (AID 743202; active = well fitted activation curve with a large enough effect in the signal ratio in the repeat runs, not every such curve was filed as active; the % refers to the signal ratio; note: potency is the fitted concentration of half-maximal effect). An outline of the steps: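 Compounds delivered in DMSO to ARE-bla HepG2 cells (2,000 cells/well, pre-incubated 5 h) and left 16 h at 37 C. LiveBLAzer B/G FRET substrate then added for 2 h at RT before fluorescence reading.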
The target in assay [18] is Bile acid receptor (Homo sapiens) (UniProt Q96RI1). Briefly: qHTS assay to identify small molecule antagonists of the farnesoid-X-receptor (FXR) signaling pathway (AID 743217; active = well fitted inhibition curve with a large enough effect in the signal ratio in the repeat runs, not every such curve was filed as active; the % refers to the signal ratio). An outline of the steps:
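Beta-lactamase reporter under UAS control in HEK 293T cells; compound exposure 16 h at 37 °C in the presence of chenodeoxycholic acid (50 uM final); signal from B/G FRET substrate after 2 h at room temperature.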

Vitamin D3 receptor (Homo sapiens), sequence (P11473 whole entry, looked up): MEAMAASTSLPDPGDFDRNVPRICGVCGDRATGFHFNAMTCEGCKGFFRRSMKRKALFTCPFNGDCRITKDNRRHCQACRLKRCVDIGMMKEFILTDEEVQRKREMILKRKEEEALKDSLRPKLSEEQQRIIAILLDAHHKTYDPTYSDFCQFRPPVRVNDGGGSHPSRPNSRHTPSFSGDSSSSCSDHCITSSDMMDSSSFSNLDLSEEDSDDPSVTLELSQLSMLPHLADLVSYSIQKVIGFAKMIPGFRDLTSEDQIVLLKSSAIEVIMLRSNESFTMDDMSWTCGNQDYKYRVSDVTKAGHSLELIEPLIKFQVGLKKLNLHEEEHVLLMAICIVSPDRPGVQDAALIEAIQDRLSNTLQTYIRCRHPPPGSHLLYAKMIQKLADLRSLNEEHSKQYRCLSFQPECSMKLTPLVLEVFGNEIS
Peroxisome proliferator-activated receptor delta (Homo sapiens), sequence (Q03181 whole entry, looked up): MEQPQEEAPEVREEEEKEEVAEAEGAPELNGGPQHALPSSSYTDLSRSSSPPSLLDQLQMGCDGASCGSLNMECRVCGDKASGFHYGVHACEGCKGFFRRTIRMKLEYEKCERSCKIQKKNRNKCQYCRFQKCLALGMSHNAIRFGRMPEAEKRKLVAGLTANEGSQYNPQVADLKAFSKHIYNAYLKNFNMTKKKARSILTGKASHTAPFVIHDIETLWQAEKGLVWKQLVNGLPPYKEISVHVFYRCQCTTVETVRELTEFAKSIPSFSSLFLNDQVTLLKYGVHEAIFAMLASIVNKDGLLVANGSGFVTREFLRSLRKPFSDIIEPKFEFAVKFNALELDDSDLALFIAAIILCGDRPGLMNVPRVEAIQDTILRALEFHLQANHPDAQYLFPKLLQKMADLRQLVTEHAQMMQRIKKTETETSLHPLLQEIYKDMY
Bile acid receptor (Homo sapiens), sequence (Q96RI1 whole entry, looked up): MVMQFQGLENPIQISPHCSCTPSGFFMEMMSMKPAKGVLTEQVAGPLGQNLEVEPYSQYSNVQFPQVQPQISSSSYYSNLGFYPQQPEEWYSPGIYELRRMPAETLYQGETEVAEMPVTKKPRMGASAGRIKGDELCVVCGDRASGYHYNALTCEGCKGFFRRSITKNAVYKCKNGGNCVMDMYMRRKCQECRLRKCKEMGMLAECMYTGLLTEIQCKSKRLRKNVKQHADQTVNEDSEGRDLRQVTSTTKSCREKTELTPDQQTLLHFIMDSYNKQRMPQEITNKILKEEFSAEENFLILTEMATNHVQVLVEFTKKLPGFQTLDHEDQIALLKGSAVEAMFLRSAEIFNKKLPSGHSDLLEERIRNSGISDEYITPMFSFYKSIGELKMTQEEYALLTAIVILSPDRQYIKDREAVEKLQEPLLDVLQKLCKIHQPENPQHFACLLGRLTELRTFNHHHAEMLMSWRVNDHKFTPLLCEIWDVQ
Aryl hydrocarbon receptor (Homo sapiens), sequence (P35869 whole entry, looked up): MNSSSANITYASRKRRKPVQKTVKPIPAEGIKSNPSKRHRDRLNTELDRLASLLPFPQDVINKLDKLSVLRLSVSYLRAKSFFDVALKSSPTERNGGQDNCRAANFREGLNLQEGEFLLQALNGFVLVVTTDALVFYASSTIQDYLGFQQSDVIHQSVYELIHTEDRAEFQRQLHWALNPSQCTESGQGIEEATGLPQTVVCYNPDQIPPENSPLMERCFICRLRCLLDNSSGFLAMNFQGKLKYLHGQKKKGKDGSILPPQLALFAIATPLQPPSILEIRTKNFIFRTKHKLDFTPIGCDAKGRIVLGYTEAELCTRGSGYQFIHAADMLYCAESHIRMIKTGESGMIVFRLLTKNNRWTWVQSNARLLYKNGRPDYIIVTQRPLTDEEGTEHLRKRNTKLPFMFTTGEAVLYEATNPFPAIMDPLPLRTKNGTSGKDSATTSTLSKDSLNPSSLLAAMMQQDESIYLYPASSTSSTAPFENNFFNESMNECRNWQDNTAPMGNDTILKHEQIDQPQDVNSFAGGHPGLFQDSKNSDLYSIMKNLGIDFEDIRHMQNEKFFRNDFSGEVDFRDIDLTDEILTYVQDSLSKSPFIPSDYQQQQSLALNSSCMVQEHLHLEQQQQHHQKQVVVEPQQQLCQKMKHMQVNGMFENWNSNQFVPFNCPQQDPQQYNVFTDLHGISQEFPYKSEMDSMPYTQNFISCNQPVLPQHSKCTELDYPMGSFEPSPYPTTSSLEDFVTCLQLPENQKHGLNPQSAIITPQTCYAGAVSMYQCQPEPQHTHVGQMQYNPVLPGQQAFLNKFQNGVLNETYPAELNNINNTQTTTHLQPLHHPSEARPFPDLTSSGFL
Peroxisome proliferator-activated receptor gamma (Homo sapiens), sequence (P37231 whole entry, looked up): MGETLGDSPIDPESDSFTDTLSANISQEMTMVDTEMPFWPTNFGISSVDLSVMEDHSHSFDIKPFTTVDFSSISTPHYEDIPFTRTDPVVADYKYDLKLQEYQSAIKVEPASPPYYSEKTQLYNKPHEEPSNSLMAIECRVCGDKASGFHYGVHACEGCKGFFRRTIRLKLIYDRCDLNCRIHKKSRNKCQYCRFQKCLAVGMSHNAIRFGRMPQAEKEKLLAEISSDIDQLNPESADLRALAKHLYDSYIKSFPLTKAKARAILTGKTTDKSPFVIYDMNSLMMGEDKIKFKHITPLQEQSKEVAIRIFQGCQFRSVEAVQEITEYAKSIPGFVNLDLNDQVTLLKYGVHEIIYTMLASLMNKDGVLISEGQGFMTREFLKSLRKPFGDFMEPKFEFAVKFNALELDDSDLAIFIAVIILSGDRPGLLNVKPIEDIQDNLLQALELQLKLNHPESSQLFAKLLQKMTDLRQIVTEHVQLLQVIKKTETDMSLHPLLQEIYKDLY

In the case of `CCC(C)[O-].CCC(C)[O-].CCOC(=O)/C=C(/C)[O-].[Al+3]`, the Potency result in [1], in [2], in assay [3], in [4], in assay [5] and in assay [6] was “inactive” in each case. In addition, the Potency entry in [7], in assay [8] and in assay [9] was “inactive” each time.
In the case of `CN1CCN(Cc2cc(-c3ccc4[nH]c(=O)oc4c3)co2)[C@@H](c2ccc(F)cc2)C1`, the Potency result in assay [10], in [3], in [11], in assay [12], in assay [13] and in [9] was “inactive” in each case. Besides, the Potency result in assay [14] and in assay [15] was “inactive” in each case. The Potency in [1] is 52.4 µM (active).
Regarding `CCC(=O)C(=O)CC`, the Potency entry in assay [1], in [4], in [5], in [6], in assay [11] and in assay [7] was “inactive” in each case. Moreover, the Potency entry in assay [12], in [8], in assay [9], in [14] and in [15] was “inactive” throughout.
As to `Cc1ccc(O)c(N)c1`, the Potency in assay [10] was 34.4 µM (active). Besides, the Potency entry in [3], in [4], in assay [8] and in assay [9] was “inactive” each time.
Turning to `C#Cc1ccc(-c2ccccc2F)cc1`, the Potency result in [16], in [2], in assay [17], in assay [3], in assay [4] and in [11] was “inactive” throughout. The Potency result in assay [7], in assay [12], in [18], in assay [8], in assay [13] and in [9] was “inactive” throughout.
As for `Cc1cc(-n2nc3ccc(Cl)cc3n2)c(O)c(C(C)(C)C)c1`, the Potency result in [1], in [2], in assay [17], in assay [3], in assay [4] and in [5] was “inactive” throughout. For the same compound, the Potency entry in assay [6], in assay [11], in assay [7], in assay [12], in [18] and in assay [8] was “inactive” throughout. Moreover, the Potency result in assay [9], in assay [14] and in assay [15] was “inactive” in each case.
Turning to `c1ccc(C(O[C@@H]2CCCN(CCc3ccc4c(c3)OCO4)C2)c2ccccc2)cc1`, the Potency result in assay [1], in assay [4], in assay [11], in assay [7] and in [9] was “inactive” in each case. Besides, the Potency in assay [3] was 61.1 µM (active).
Regarding `O=c1oc2cc(O)ccc2c2oc3cc(O)ccc3c12`, the Potency entry in [1], in assay [3], in assay [6], in [7], in assay [8] and in assay [9] was “inactive” each time. Besides, in assay [17], the Potency was 20.8 µM (active).
Regarding `O=C(O)Cc1ccc2c(c1)C(=O)c1ccccc1CO2`, the Potency entry in [2], in [3], in [4], in assay [6], in assay [11] and in assay [12] was “inactive” in each case. Also, the Potency entry in [8], in assay [9] and in assay [15] was “inactive” throughout.
For `CC/C=C\CCCCCO`, the Potency result in [1], in assay [2], in [17], in assay [3], in assay [4] and in assay [5] was “inactive” throughout. Also, the Potency result in [11], in [7], in [12], in [8], in assay [9] and in [14] was “inactive” throughout. Also, the Potency result in [15] was “inactive”.
Regarding `CN(C)[C@@H](CCOc1cccc2ccccc12)c1ccccc1`, the Potency entry in [11], in assay [12], in assay [13], in assay [9] and in [15] was “inactive” in each case.

These data come from PubChem BioAssay (Tox21).
